# FMDV antiviral = High Throughput Screening for Foot and Mouth Disease Virus Antivirals; AID 1159524, 2015; hit rate 1.2% among 410,000; FMDV antiviral cell-based qHTS; Potency, µM (top dose mostly 57.9 µM), without a hit: at the highest dose activity change, negative = inhibition, actives largely listed as inhibitors; calls by dose curve; tested in HEK293T cells; also: read-out not given here; nearly all actives have a fitted effect of over 45% in size
# Sm TGR block = qHTS Assay for the Inhibitors of Schistosoma Mansoni Peroxiredoxins. Schistosoma mansoni thioredoxin glutathione reductase (TGR), Q962Y6. purified TGR, DTNB reduction, TNB absorbance 405 nm. Potency, µM (highest dose often 114 µM), without a hit: top-dose activity change, negative = inhibition, actives largely listed as inhibitors. hit rate 3% among 360,000. AID 485364, 2010; active = well fitted inhibition curve with a large enough effect; inconclusive = small, poorly fitted or top-dose-only effect; inactive = no such curve, though single readings can be large or run the other way; also: nearly all actives have a fitted effect of over 60% in size
#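 Kinetic colorimetric format: TGR-catalysed, NADPH-driven DTNB reduction monitored via TNB absorbance. Enzyme dispensed at 20 nM; compound exposure 15 min at room temperature before reaction start.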
# MARV entry inh = qHTS for inhibitors of binding or entry into cells for Marburg Virus | Marburg virus pseudotyped entry inhibition, cell reporter | Potency, µM (top dose mostly 37.8 µM), inactives show at the highest dose activity change, negative = inhibition, most hits filed as inhibitors | hit rate 1.8% among 300,000; calls by dose curve; tested in HEK293 cells
# VACV Venus inh = qHTS for Stage-Specific Inhibitors of Vaccinia Orthopoxvirus: Venus Reporter Primary qHTS; Vaccinia virus Venus reporter expression, fluorescence; Potency, µM (titrated, usually from 36.5 µM), for inactives: at the highest dose activity change, negative = inhibition, hits mostly inhibitors; hit rate 0.46% among 330,000; calls by dose curve; tested in A549 cells; also: nearly all actives have a fitted effect of over 30% in size
# VACV mCherry inh = qHTS for Stage-Specific Inhibitors of Vaccinia Orthopoxvirus: mCherry Reporter Primary qHTS; hit rate 0.63% among 310,000; Vaccinia virus mCherry reporter infection, fluorescence; Potency, µM (top dose mostly 36.5 µM), for inactives: top-dose activity change, negative = inhibition, hits mostly inhibitors; AID 720579, 2013; calls by dose curve; tested in A549 cells; also: nearly all actives have a fitted effect of over 35% in size
# LASV entry inh = qHTS for Inhibitors of binding or entry into cells for Lassa Virus. Potency, µM (series often up to 37.9 µM), for inactives: at the highest dose activity change, negative = inhibition, hits mostly inhibitors. AID 540256, 2011. hit rate 1.2% among 300,000. Lassa virus pseudotype entry inhibition, cell reporter; calls by dose curve; tested in HEK293 cells; also: nearly all actives have a fitted effect of over 50% in size
# Starred values were filed as active, the others as inactive; i = inactive; ? = inconclusive; . = no result shown; [ ] = remark or other dose. A selection: hits, their analogues and other compounds. The true share with any hit is near 5.4%. % is scaled to controls: 0 for no effect and ±100 for the full control effect; potency is read from the fitted curve at half-maximal effect.
SMILES,FMDV antiviral,Sm TGR block,MARV entry inh,VACV Venus inh,VACV mCherry inh,LASV entry inh
O=C(NC(=S)Nc1cccc2ncccc12)c1ccccc1,0%,8.9µM*,3%[46.1 µM],-22%,i,2%[46.1 µM]
COC(=O)c1c(C)oc2c1cc(NS(=O)(=O)c1ccc(C(=O)O)cc1)c1ccccc12,-16%,50µM*,.,1%,?,.
Cc1ccc(N/N=C/c2c(O)n(-c3ccccc3)c(=O)[nH]c2=O)cc1,53%,18µM*,?,-7%,-20%,?
OC(c1ccc2c(c1)CN(Cc1c[nH]c3ccccc13)CCO2)c1ccccn1 (configuration not stated),3%,.,.,-4%,-6%,.
CC(=O)Nc1ccc(NC(=O)C(C)OC(=O)C2(c3ccc(F)cc3)CCCC2)cc1 (configuration not stated),25µM*,-3%,.,.,.,.
Cc1c(C(=O)N2CCCC2)sc2ncnc(NCCCN3CCOCC3)c12,-5%,.,.,0%,i,.
CCCCNC(=S)Nc1cccc(S(=O)(=O)NC2=NCCC2)c1,50%,40µM*,?,-11%,-9%,?
CC(C)c1ccc(Nc2nccc(-c3cnn4ncccc34)n2)cc1,.,.,.,.,.,11µM*
COc1cc(CN2CCc3nnc(C(NS(C)(=O)=O)C(C)C)n3CC2)ccc1F (configuration not stated),-8%,.,.,-1%,1%,.
CCOc1ccccc1N1CCN(C(=O)C2c3ccccc3Oc3ccccc32)CC1,-4%,-1%,?,?,.,7.1µM*
CCN1C(=O)C2(c3ccccc31)c1c(oc3ccc(F)cc3c1=O)C(=O)N2CCCOC (configuration not stated),-4%,5%,14%[46.1 µM],4%,-3%,0%[46.1 µM]
CCn1nnc(NC(=O)c2ccc(-c3ccc(Cl)cc3)o2)n1,21%,22µM*,13%[46.1 µM],-6%,-7%,-17%
COc1cccc(CN2CCc3nnc(CCc4ccccc4)n3CC2)c1OC,-6%,.,.,3%,-5%,.
CN1CCc2nc(SCC(=O)Nc3cccc(F)c3)c(C#N)c(-c3cccs3)c2C1,14%,20µM*,-23%,-1%,-9%,4%
Cn1c(=O)c2c(nc(Br)n2CC(=O)C23CC4CC(CC(C4)C2)C3)n(C)c1=O,?,-7%,18µM*,.,.,?
Cc1nnc2n(-c3ccccc3)c(=O)c3c4c(sc3n12)COC(C(C)C)C4 (configuration not stated),-21%,-4%,14%,-15%,-3%,-3%
Cc1cccc(N2CCN(C(=O)c3cccc(-n4c(C)nc5cccnc54)c3)CC2C)c1 (configuration not stated),18µM*,3%,.,-21%,-23%,?
CC(C)CCNC(=O)c1cnn2c(C(F)(F)F)cc(-c3ccco3)nc12,?,20µM*,?,.,.,-14%
O=C(CSc1nnc(-c2cccnc2)n1Cc1ccco1)c1ccc2ccccc2c1,8%,22µM*,-21%,.,.,0%
C(=N\Nc1nc2ccccc2[nH]1)/c1ccc2ncccc2c1,30%,10%,?,0.89µM*,1.6µM*,?
NC(=O)CSc1oc(-c2ccco2)nc1S(=O)(=O)c1ccc(Cl)cc1,5%,20µM*,-24%[46.1 µM],-4%,-10%,-2%
O=C(CSc1nnc(SCc2ccccc2)s1)N/N=C/c1c(Cl)cccc1Cl,1%,0%,?,?,-21%,-5%
COc1cc(CN2CCC(C(=O)NC(c3ccc(F)cc3)c3ccc4ccccc4n3)CC2)cc(OC)c1 (configuration not stated),35µM*,.,.,14µM*,?,.
NCCOc1ccccc1-c1ccccc1,-6%,36%,-13%,-4%,.,-20%
O=C1c2ccccc2CC1Sc1nnc(-c2ccncc2)o1 (configuration not stated),27%,16µM*,2%,.,.,1%
SMILES,FMDV antiviral,Sm TGR block,MARV entry inh,VACV Venus inh,VACV mCherry inh,LASV entry inh
Cc1cccc(CN2CCSCCS2(=O)=O)c1,.,.,.,.,.,5%[46.1 µM]
CC(C)CCNC(=O)c1ccc2c(c1)NC(=O)C(CS(=O)(=O)Cc1ccc(F)cc1)N2 (configuration not stated),-15%,-20%,.,-7%,-6%,-6%[46.1 µM]
Cc1cc(O)cc(C)c1C=Cc1cncc(C(=O)OC(C)(C)C)c1,.,.,.,.,.,0.79µM*
COc1ccc(C(=O)NCC2CCCO2)cc1 (configuration not stated),45%,0%,12%,-14%,-16%,?
Cc1ccc(/C=C/C(=O)Oc2ccc(C#N)cc2)o1,.,50µM*,.,.,.,.
CCOC(=O)c1ccccc1OC(=O)CS(=O)c1ccccc1[N+](=O)[O-] (configuration not stated),1%,.,-1%[46.1 µM],-7%,-3%,9%[46.1 µM]
CC(=O)N(CCC(c1ccco1)C(C)C)Cc1ccc(OC(C)C)cc1 (configuration not stated),-16%,?,.,.,.,.
COC(=O)C1=C(C)NC(=S)NC1c1ccc(-c2ccccc2C(=O)OC)o1 (configuration not stated),-26%,?,-22%[46.1 µM],5%,i,-22%
C[C@@H]1C=CCCO[C@]12C(=O)N(CC1CC1)c1cccc(Br)c12,.,.,-10%[14.2 µM],.,.,.
O=C(C1CCN(C2CC(=O)N(c3cccc(Cl)c3)C2=O)CC1)N1CCCC1 (configuration not stated),-15%,22µM*,15%[46.1 µM],-9%,.,14%
CCc1nc(C)cn1S(=O)(=O)c1ccc(Cl)c(Cl)c1OC,?,7%,?,-15%[7.34 µM],-13%[7.34 µM],-19%[46.1 µM]
CN1CCCN(C(=O)c2ccccc2Cl)CC1,-2%,0%,7%[46.1 µM],-6%,-13%,12%[46.1 µM]
CC(=O)ON(C(C)=O)c1ccc(/C=C2/C=Cc3ccccc32)cc1,.,.,.,-22%,-2%,.
CCc1cc2c(cc3c(=O)n(CC(=O)NCc4cc(Br)ccc4OC)ncn32)s1,-4%,17%,10%[46.1 µM],?,?,.
COc1ccc(N2CCN(CCCNC(=O)c3ccc4nc(CCc5ccccc5)oc4c3)CC2)cc1,?,-3%,.,?,?,10µM*
Cc1ccc(N=Cc2ccc(N(C)C)cc2)cc1,-14%,-8%,-3%,3.5µM*,.,-3%
O=C(N1CCN(c2cccc(Cl)c2)CC1)C1(c2cccs2)CCOCC1,35µM*,-2%,?,-23%,-18%,?
O=C(Nc1ccc(S(=O)(=O)N2CCCCC2)cc1)c1ccncc1,-18%,3%,-25%,-28%,i,-1%
Cc1ccc(C(=O)NC(=S)Nc2ccc(-c3ccc(CO)o3)cc2)cc1,-3%,?,-19%[46.1 µM],-19%,-21%,-18%
CCOc1ccccc1CNC(=O)Cn1nc(C)c2nn(-c3ccc(Cl)cc3)c(C)c2c1=O,?,6%,.,-17%,-18%,5%[46.1 µM]
CCOc1ccc(Nc2c3ccccc3nc3ccccc23)cc1,?,4%,.,?,5.6µM*,.
